Out of some 370,000 compounds screened, about 3,100 (0.84%) were called active. Shown is part of a subset that was picked to be rich in actives. A number with no mark means an inactive call. No stated cut-off is given here; in the data, active means inhibition above about 9.5%; inactive means the rest.
target: 1-phosphatidylinositol 4,5-bisphosphate phosphodiesterase gamma-1 (Homo sapiens) (UniProt P19174); assay: PLC-gamma1 enzyme inhibitors, primary screen, biochemical, fluorescence, purified enzyme (AID 720700); details: purified PLC-gamma1, fluorogenic substrate, at 12.2 µM, stronger effect = higher value
Sequence (P19174 whole entry, looked up): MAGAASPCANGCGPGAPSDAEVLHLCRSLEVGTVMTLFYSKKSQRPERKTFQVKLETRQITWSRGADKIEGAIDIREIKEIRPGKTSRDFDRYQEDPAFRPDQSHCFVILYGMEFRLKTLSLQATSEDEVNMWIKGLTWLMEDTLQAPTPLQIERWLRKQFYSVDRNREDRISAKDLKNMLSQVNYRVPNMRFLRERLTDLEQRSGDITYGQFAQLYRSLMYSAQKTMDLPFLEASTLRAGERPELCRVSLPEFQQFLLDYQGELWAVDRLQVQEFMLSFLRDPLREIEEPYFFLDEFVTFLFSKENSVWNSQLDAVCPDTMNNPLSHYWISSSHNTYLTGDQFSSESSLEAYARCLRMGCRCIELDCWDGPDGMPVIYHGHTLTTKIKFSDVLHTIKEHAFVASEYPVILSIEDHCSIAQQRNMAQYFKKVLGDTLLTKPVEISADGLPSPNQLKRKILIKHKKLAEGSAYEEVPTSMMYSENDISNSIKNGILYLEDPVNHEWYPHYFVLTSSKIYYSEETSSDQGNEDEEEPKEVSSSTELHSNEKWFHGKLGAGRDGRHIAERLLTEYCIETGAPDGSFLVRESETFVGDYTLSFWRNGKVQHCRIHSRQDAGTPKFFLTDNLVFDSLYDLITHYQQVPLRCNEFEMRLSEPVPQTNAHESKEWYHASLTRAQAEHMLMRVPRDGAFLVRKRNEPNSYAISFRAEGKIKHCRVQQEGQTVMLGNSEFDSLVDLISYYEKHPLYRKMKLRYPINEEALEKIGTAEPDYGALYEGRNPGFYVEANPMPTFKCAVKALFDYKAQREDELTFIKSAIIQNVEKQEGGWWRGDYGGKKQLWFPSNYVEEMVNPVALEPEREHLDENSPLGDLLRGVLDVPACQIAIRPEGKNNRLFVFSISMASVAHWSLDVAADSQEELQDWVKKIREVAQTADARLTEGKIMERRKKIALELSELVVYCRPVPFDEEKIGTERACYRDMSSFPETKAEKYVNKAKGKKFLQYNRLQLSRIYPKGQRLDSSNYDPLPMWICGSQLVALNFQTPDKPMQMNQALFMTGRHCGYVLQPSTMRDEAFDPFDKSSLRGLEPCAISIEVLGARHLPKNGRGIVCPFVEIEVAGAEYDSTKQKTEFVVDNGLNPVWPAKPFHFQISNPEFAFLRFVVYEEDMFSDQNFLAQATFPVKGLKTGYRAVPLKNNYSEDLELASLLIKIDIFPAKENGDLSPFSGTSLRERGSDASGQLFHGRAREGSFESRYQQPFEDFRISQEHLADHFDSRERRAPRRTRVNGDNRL

Row | Structure (SMILES) | inhibition
1 | COC(=O)C12C=C3CC(c4ccccc4)=C3C(=O)N1Cc1[nH]c3ccccc3c1C2 (stereo not given) | -9.2%
2 | C=CCN1C(=O)[C@@H](CC(=O)NCC2CCCCC2)[C@]2(C(=O)OC)CCCCC=C12 | -0.08%
3 | CCOc1ccc(CCNC(=O)COC(=O)CCS(=O)(=O)c2ccc(C)cc2)cc1OCC | 9.85% (active)
4 | Cc1ccc(C23CC4CC(CC(C(=O)NCC(=O)O)(C4)C2)C3)cc1 | 9.87% (active)
5 | CN1C[C@]2(C=C3CCCCC3n3c(=O)n(-c4ccccc4)c(=O)n32)N=C1NC(=O)c1ccccc1 (stereo not given in full) | -0.41%
6 | COC[C@@H]1CCCN1c1ccc2c(c1)O[C@H](C)CCN(C1CC1)S2(=O)=O | -1.38%
7 | CCOC(=O)C(=O)N(Cc1ccccc1)c1ccccc1C(=O)Nc1cc(OC)ccc1OC | 2.22%
8 | CCOc1ccc(-n2c(SCC(=O)Nc3cc(C)c(NC(=O)c4ccccc4)cc3OC)nnc2-c2cccc(Cl)c2)cc1 | -13.8%
9 | O=C1NC2(CCCCCC2)C(=O)N1CCS(=O)(=O)Oc1ccccc1 | 1.93%
10 | Cc1cc(C)nc(NC(=S)N2CCN(c3ccc(C(F)(F)F)cn3)CC2)c1 | 0.58%
11 | CC(N=Cc1nc(-c2ccccc2)oc1O)c1ccccc1 (stereo not given) | 14.1% (active)
12 | CCn1c(SCC(=O)N2CCCC2=O)nc2ccccc21 | 3.16%
13 | O=C(c1ccccn1)c1ncc(C(F)(F)F)cc1Cl | 1.59%
14 | O=C(C(=O)N1CCN(c2ccccc2)CC1)c1ccc2c(c1)OCO2 | -0.77%
15 | O=C(NCc1ccc(F)cc1F)[C@@H]1CCCN1C(=O)[C@@H]1CCCN1C(=O)c1cccc(Cl)c1 | 11% (active)
16 | O=C(NC1CCC1)c1ccc(C#CC2CC2)cn1 | -0.59%
17 | COC(=O)c1ccc(C23CC4(C2)[C@H](CN(Cc2cccnc2)[C@@H]4c2ccccc2)C3c2ccc(Cl)nc2)cc1 (stereo not given in full) | 2.06%
18 | Cc1ccc(C(=O)C2CCN(CC(=O)NCCC(C)C)CC2)cc1 | -6.25%
19 | Cc1cc(O)c(NC(=O)c2ccc(C)c([N+](=O)[O-])c2)cc1C | 4.76%
20 | COc1ccc(NS(=O)(=O)c2ccc(C)c(C(=O)NCC(c3cccs3)N3CCOCC3)c2)cc1 (stereo not given) | -3.99%
21 | COc1ccccc1C(=O)N1C(CC(=O)Nc2ccccc2C)C(=O)NC2CCCCC21 (stereo not given) | 9.7% (active)
22 | CSc1ccc(C=Nn2c(-c3ccc(F)cc3)n[nH]c2=S)cc1 | 3.12%

Row | Structure (SMILES) | inhibition
23 | OC(CNCC1CCCO1)Cn1c2ccc(Br)cc2c2cc(Br)ccc21 (stereo not given) | 9.98% (active)
24 | CC(C)Cn1cnc2c1c(=O)n(CC(=O)NN)c(=O)n2Cc1ccccc1 | -18.6%
25 | C=CCN(c1ccc(C(N)=O)cc1)S(C)(=O)=O | 2.1%
26 | CCOc1ccccc1C1CC(c2cccc(NS(C)(=O)=O)c2)=NN1C(=O)c1ccccc1 (stereo not given) | 9.81% (active)
27 | C=CC[C@@H](CC(=O)N[C@@H](CO)Cc1ccccc1)C(=O)NCCOC(=O)[C@@H](CC=C)CC(=O)OC(C)(C)C | 5.69%
28 | COC(=O)CC1CCc2cc(C)cc(C(CC(C)C)NC(=O)[C@H](CC(C)C)NC(=O)OCc3ccccc3)c2O1 (stereo not given in full) | -1.26%
29 | CN1C(=O)c2cc(NS(C)(=O)=O)ccc2OC[C@@H]2O[C@@H](CC(=O)NCc3ccc(-c4ccccc4)cc3)CC[C@H]21 | -2.2%
30 | COc1ccc(C(=O)OCCN2CCN(C3CN(Cc4cn(Cc5ccccc5F)nn4)S(=O)(=O)C3)CC2)cc1OC (stereo not given) | -0.1%
31 | O=C(Nc1cccc(Cl)c1)OC1CC2CC1[C@H]1CCCCN1[C@H]2Cc1ccccc1 (stereo not given in full) | -19.3%
32 | CCOC(=O)[C@@]12CN(C(=O)OC(C)(C)C)CC=C1N(Cc1ccc(OC)cc1)C(=O)[C@H]2CC(=O)NCc1ccc(OC)c(OC)c1 | 2.04%
33 | CC(C)Oc1ccc(CC(=O)NNC(=S)Nc2ccc(Br)cc2)cc1 | 9.8% (active)
34 | CC(C)(C)OC(=O)NCCc1ccccc1/C=C/S(=O)(=O)NCc1ccc(F)cc1 | -0.15%
35 | CC(C)CNC(=O)OCc1cn(Cc2ccc(F)cc2)nn1 | -0.35%
36 | Cc1ccc(NS(=O)(=O)c2ccc(N/N=C/c3ccccc3OCC(=O)O)c([N+](=O)[O-])c2)c(C)c1 | 10.8% (active)
37 | Cc1cc(NS(=O)(=O)c2ccc(NC(=O)CSc3nnc(SCc4ccc(F)cc4)s3)cc2)nc(C)n1 | 6.25%
38 | COC(=O)C[C@H]1CC[C@H]2[C@H](COc3ccc(NC(=O)C4CC4)cc3C(=O)N2C)O1 | -1%
39 | CCOC(=O)CNC(=O)/C=C/c1c(Cl)cccc1Cl | 0.18%
40 | C=CCN1C(C(=O)OC)CN(Cc2cn(Cc3ccccc3)nn2)CCS1(=O)=O (stereo not given) | 2.03%
41 | Cc1ccc(S(=O)(=O)N2CCCCC2)cc1NC(=O)CCNC(=O)c1ccccc1Cl | 6.23%
42 | COC(=O)[C@H](C(C)C)N(CCc1cn(Cc2ccccc2)nn1)S(=O)(=O)c1ccc(F)cc1Br | 1.89%
43 | O=C(CCl)NC1CCCCN(Cc2cccc(C(F)(F)F)c2)C1=O (stereo not given) | -1.65%
44 | Cc1nc(-c2ccc(F)cc2)c(CC(=O)Nc2cc(S(=O)(=O)N3CCCCC3)ccc2C)s1 | 0.89%

Row | Structure (SMILES) | inhibition
45 | Cc1ccc(S(=O)(=O)N2CCN(C(=O)Cc3sc(C)nc3-c3ccc(F)cc3)CC2)c(C)c1 | -4.71%
46 | O=C(Cn1cc(/C=N/NC(=O)c2cccc(C(F)(F)F)c2)c2ccccc21)Nc1ccc(F)cc1 | -0.8%
47 | O=C(c1cccc(C(F)(F)F)c1)N1CC[C@H]2[C@H](CCCN2Cc2cc(F)cc(F)c2)C1 | -2.47%
48 | Nn1c(SCC(=O)Nc2cccc3ccccc23)nnc1-c1cc(-c2ccc(F)cc2)n[nH]1 | -1.09%
49 | O=CN1CCN(C(=O)c2ccc3c(c2)OCO3)CC1 | 0.54%
50 | O=c1c2ccccc2c(-c2ccc(Br)cc2)nn1Cc1ccccc1 | -0.25%
51 | COc1ccc(OC)c(C(=O)c2coc3ccc(O)c(CN4CCOCC4)c23)c1 | -8.55%
52 | COc1ccc(S[C@]2(C(=O)N(C)C)CC(=O)N(c3ccc(OC)cc3)[C@@H]2c2ccc(OC)cc2)cc1 | 3.67%
53 | COc1cccc(N2CCN(CC(=O)N(C)Cc3ccc(F)cc3)CC2)c1 | 0.54%
54 | O=C(Nc1nc2ccc(Cl)cc2s1)c1cc(-c2ccc(Cl)cc2)nc2ccccc12 | 6.56%
55 | C/C(=N\NC(=O)c1cccc(N2CCCC2=O)c1)c1ccc(N)cc1 | 1.08%
56 | CC(C)n1c(CN2CCN(Cc3ccccc3)CC2)nc2ccccc21 | 9.89% (active)
57 | O=C(O)C1CCCCC1C(=O)N1CCN(S(=O)(=O)c2ccc(F)cc2)CC1 (stereo not given) | 4.99%
58 | CC(c1ccc(N)cc1)c1cn(C)c2ccccc12 (stereo not given) | 0.79%
59 | O=C(NCc1ccccc1)[C@@H]1CCCN1C(=O)[C@H]1CCCN1C(=O)c1cccc(Cl)c1 | 0.25%
60 | COc1ccc(C(=O)OCCN(C)C2CN(Cc3cn(Cc4cccc(C)c4)nn3)S(=O)(=O)C2)cc1OC (stereo not given) | 3.3%
61 | CCC(=O)Nc1nc(OC)cc(OC)n1 | 2.37%
62 | CN(C)/C=C(/C(=O)c1ccc(Cl)cc1)S(=O)(=O)c1ccccc1 | 11.6% (active)
63 | CC(C)Cn1cnc2c1c(=O)n(CC(O)c1ccccc1)c(=O)n2CC(C)C (stereo not given) | 16.4% (active)
64 | C=CCN(C(=O)[C@@H](CCCC)[C@@H](O)c1ccc(Cl)cc1)c1ccccc1 | -0.11%
65 | CCOC(=O)[C@@]12CCC3=C1N(CCC3)C(=O)[C@H](CC(=O)N1CCN(C(=O)c3ccco3)CC1)C2 | -1.32%
66 | CC(=O)N1CCN(CC(c2ccccc2)c2ccccc2)CC1 | -0.45%

Row | Structure (SMILES) | inhibition
67 | O=C(c1ccccc1)c1ccc(-c2ccccc2C(=O)NC2CCCCN(Cc3ccc(Cl)cc3)C2=O)cc1 (stereo not given) | 1.5%
68 | O=C(CSc1ncn[nH]1)Nc1ccnc2ccccc12 | 0.33%
69 | Clc1ccc(C2[C@H]3CN(CC4CCCCC4)[C@H](c4ccccc4)C34CC2(c2cccnc2)C4)cn1 (stereo not given in full) | 12.1% (active)
70 | CCc1c(C)nc(N2CCN(Cc3ccccc3)CC2)[nH]c1=O | -1.09%
71 | COCCCN(C(=O)Cn1ncc2c(=O)oc3ccc(C)cc3c21)C(C)c1ccncc1 (stereo not given) | 2.83%
72 | Fc1ccc2nc(COCc3nc4ccc(F)cc4[nH]3)[nH]c2c1 | -0.44%
73 | CC(C)N1CCCCC(NC(=O)c2ccc3ccccc3c2)C1=O (stereo not given) | -1.22%
74 | COc1ccc(/C(C)=N/N2CCOCC2)c(O)c1 | 15.9% (active)
75 | CC1CCN(c2ccc(C(=O)O)cc2NS(=O)(=O)c2ccc(Br)s2)CC1 | 2.88%
76 | COc1ccc(-c2ccc(CN3C(CC(C)C)C(=O)N(Cc4cn(CC5CCCCC5)nn4)CCS3(=O)=O)cc2)cn1 (stereo not given) | -1.63%
77 | CCN(CC)Cc1csc2ccc(Br)cc12 | 9.63% (active)
78 | O=C(CSc1nc2ccccc2s1)N=Nc1c(O)[nH]c2ccccc12 | -0.8%
79 | Cc1ccc(-n2c(SCC(=O)Nc3ccc(S(=O)(=O)Nc4nccs4)cc3)nnc2-c2ccncc2)cc1 | -4.02%
80 | CC(=O)C1=C(O)C(=O)N(c2cccnc2)C1c1ccc([N+](=O)[O-])cc1 (stereo not given) | 11.3% (active)
81 | Cc1cc(C)cc(NS(=O)(=O)c2ccc(Oc3ncc(C(F)(F)F)cc3Cl)cc2)c1 | -1.75%
82 | O=C(Nc1ccc(S(=O)(=O)N2CCOCC2)cc1)c1ccc2ncsc2c1 | -4.28%
83 | C=CCOC/C=C/C#CCN(CC=C)Cc1ccc(OC)cc1OC | 2.05%
84 | COC(=O)c1cc(S(=O)(=O)N2CCN(c3ccccc3C)CC2)cn1C | -2.77%
85 | CC(CCN1CCC(C(O)(c2ccccc2)c2ccccc2)CC1)Oc1ccc([N+](=O)[O-])cc1Cl (stereo not given) | 6.49%

Source: PubChem BioAssay AID720700 (The Scripps Research Institute Molecular Screening Center, 2013)
